About 83,000 compounds went through this panel and 20% of them were active in at least one assay; those are over-represented in the sample as a whole.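 In brief: 96-well plates, 48 h treatment, single concentration, percent growth endpoint.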 Values without a mark were called inactive. Active and inactive are the calls of the source. Rule for the calls: active = growth percent below 10; inactive = the rest.

Test systems include HCT-15 colon; HT29 colon; SNB-75 CNS; SNB-19 CNS; U251 CNS; PC-3 prostate; SK-MEL-5 melanoma; UACC-62 melanoma; LOX IMVI melanoma; SK-MEL-28 melanoma.
What all share (experiment): NCI-60 one-dose screen, 48 h (100 = growth as untreated, 0 = no growth, -100 = all killed)
Details in all cases: 10 µM unless noted

For the compound `COc1cc(-c2n/c(=C\c3c(O)[nH]c4ccc(Cl)cc34)cc3c2=Nc2ccccc2-3)cc(OC)c1OC`, the growth in the assay on HCT-15 colon is 28.4%; with HT29 colon, -11.2% (active); in the assay with SNB-75 CNS, -4.26% (active); with SNB-19 CNS, 14.9%; with U251 CNS, -84.3% (active); in the assay on PC-3 prostate, -13.1% (active). The growth is 44.7% in the assay on SK-MEL-5 melanoma, 2.11% (active) with UACC-62 melanoma, -63.6% (active) in the assay on LOX IMVI melanoma and 16.5% with SK-MEL-28 melanoma.

As for `O=c1[nH][n+](-c2ccc(Cl)cc2)no1`, the growth in the assay on HCT-15 colon was 34.5%; in the assay with HT29 colon, 95%; with SNB-75 CNS, 74.4%; with SNB-19 CNS, 91.3%; in the assay with U251 CNS it was 83.2%; in the assay on PC-3 prostate, 72%. The growth in the assay with SK-MEL-5 melanoma was 96.1%; in the assay on UACC-62 melanoma it was 5.96% (active); in the assay with LOX IMVI melanoma, 28.4%; in the assay with SK-MEL-28 melanoma, 77.3%.

As to `CCOC(=O)c1c2c(n3ccc(NC(=O)OC(C)(C)C)cc13)C(=O)c1ncccc1C2=O`, the growth is -69.5% (active) with HCT-15 colon; -50.9% (active) with HT29 colon; -32.2% (active) in the assay with SNB-75 CNS; -54.4% (active) in the assay on SNB-19 CNS; -80.8% (active) in the assay with U251 CNS; -1.36% (active) in the assay with PC-3 prostate. In addition, the growth with SK-MEL-5 melanoma was -96% (active); in the assay on UACC-62 melanoma, -75.8% (active); with LOX IMVI melanoma, -68.8% (active); with SK-MEL-28 melanoma, -18.4% (active).

Regarding `N#Cc1c(N)nc2c(C#N)c(NC(=O)c3ccccc3)nn2c1-c1ccccc1`, the growth with HCT-15 colon was 81.2%; with HT29 colon, 99%; with SNB-75 CNS, 83%; in the assay with SNB-19 CNS, 89.6%; with U251 CNS, 106%; in the assay with PC-3 prostate it was 75.7%. The growth with SK-MEL-5 melanoma was 78.4%; in the assay with UACC-62 melanoma, 91.2%; with LOX IMVI melanoma it was 86.3%; with SK-MEL-28 melanoma, 103%.

As for `CCCCCCCCCCCCCCCCCC1=NCCN1CCOC1=C(Cl)C(=O)c2ccccc2C1=O`, the growth was 55.4% with HCT-15 colon; 65% in the assay with HT29 colon; 87.4% with SNB-75 CNS; 81.4% with SNB-19 CNS; 66.4% in the assay with U251 CNS; 103% in the assay on SK-MEL-5 melanoma. Further, the growth in the assay on UACC-62 melanoma was 40.6%; in the assay with LOX IMVI melanoma, 66.6%; in the assay with SK-MEL-28 melanoma, 92.1%.

In the case of `O=C(COc1ccc(/C=C2\Oc3ccccc3C2=O)cc1)Nc1nc2ccccc2s1`, the growth in the assay on HCT-15 colon is 98.2%; with HT29 colon it was 93.2%; with SNB-75 CNS, -16.2% (active); in the assay with SNB-19 CNS it was 92.4%; in the assay on U251 CNS, 4.73% (active); in the assay with PC-3 prostate, 13.7%. The growth is 95.6% with SK-MEL-5 melanoma, 82.4% in the assay on UACC-62 melanoma, -71.7% (active) in the assay on LOX IMVI melanoma and 137% in the assay with SK-MEL-28 melanoma.

For `O=C1NC(=Nc2ccc(Cl)cc2)S/C1=C\c1cn(-c2ccccc2)nc1-c1ccccc1`, the growth in the assay on HCT-15 colon is 76%; in the assay on HT29 colon, 77.5%; in the assay with SNB-75 CNS, 65.8%; in the assay with SNB-19 CNS, 90.2%; in the assay on U251 CNS, 18.4%; in the assay with PC-3 prostate, 56.5%. Moreover, the growth with SK-MEL-5 melanoma was 94.9%; in the assay with UACC-62 melanoma, 87.1%; with LOX IMVI melanoma it was 90.5%; in the assay with SK-MEL-28 melanoma, 97.8%.

Consider `Cc1c(C(=O)N[C@@H](Cc2ccccc2)C(=O)C(=O)NCCc2ccccc2)[nH]c2ccccc2c1=O`, for which the growth in the assay on HCT-15 colon was 102%; with HT29 colon, 105%; with SNB-75 CNS it was 88.7%; with SNB-19 CNS it was 98%; in the assay on U251 CNS, 99.6%; in the assay on PC-3 prostate, 93.8%. Further, the growth was 97.8% with SK-MEL-5 melanoma, 92.1% in the assay on UACC-62 melanoma, 97.8% with LOX IMVI melanoma and 105% in the assay on SK-MEL-28 melanoma.

For `CCCCCCCCCOc1c(OC)cc(C2CC(=O)Nc3c2c(C)nn3-c2nc3ccccc3[nH]2)cc1OC` (centres undefined), the growth was -30.8% (active) in the assay on HCT-15 colon; -37.9% (active) with HT29 colon; -48.8% (active) in the assay on SNB-75 CNS; -4% (active) with SNB-19 CNS; -51.6% (active) in the assay with U251 CNS; -3.05% (active) in the assay on PC-3 prostate. The growth with SK-MEL-5 melanoma is -99.4% (active); in the assay on UACC-62 melanoma it was -62.4% (active); in the assay with LOX IMVI melanoma it was -95.8% (active); with SK-MEL-28 melanoma, -47.4% (active).

As for `COc1ccc(-c2nc3c(N)c(CO)c(C)nc3o2)cc1`, the growth is 102% in the assay on HCT-15 colon; 97.7% with HT29 colon; 98.9% in the assay with SNB-75 CNS; 111% in the assay with SNB-19 CNS; 96.5% with U251 CNS; 103% in the assay on PC-3 prostate. The growth in the assay on SK-MEL-5 melanoma is 95.3%; in the assay with UACC-62 melanoma, 97.7%; in the assay with LOX IMVI melanoma it was 93.5%; in the assay with SK-MEL-28 melanoma it was 106%.

For the compound `O=C(Nc1ccc(Nc2ccncc2)cc1)c1ccc(C(=O)Nc2ccc(Nc3ccncc3)cc2)cc1`, the growth was 79.7% in the assay with HCT-15 colon; 32.9% in the assay with HT29 colon; 109% in the assay with SNB-75 CNS; 77.4% in the assay with SNB-19 CNS; 64.2% in the assay with U251 CNS; 60.4% in the assay with PC-3 prostate. Besides, the growth is 34.4% in the assay with SK-MEL-5 melanoma, 38.3% in the assay with UACC-62 melanoma, 65.5% with LOX IMVI melanoma and 43.4% in the assay on SK-MEL-28 melanoma.

For `Cc1ccc(NS(=O)(=O)c2ccc3c(c2)C(=O)CC(c2ccc(C(=O)C(C)C)cc2)N3)cc1C` (centres undefined), the growth in the assay on HCT-15 colon is 57%; with HT29 colon it was 91.3%; with SNB-75 CNS it was 55.7%; with SNB-19 CNS, 68.2%; with U251 CNS it was 68%; with PC-3 prostate, 46%. The growth in the assay on SK-MEL-5 melanoma is -10.4% (active); with UACC-62 melanoma, 52.8%; in the assay with LOX IMVI melanoma, 55.6%; with SK-MEL-28 melanoma, 77%.

Consider `N#C/C(=C/C=C/c1cccc(Cl)c1)S(=O)c1ccccc1` (centres undefined), for which the growth is -69.4% (active) with HCT-15 colon; -35.9% (active) with HT29 colon; -28% (active) in the assay with SNB-75 CNS; -53% (active) with SNB-19 CNS; -89.6% (active) in the assay on U251 CNS; -55.5% (active) in the assay on PC-3 prostate. Besides, the growth in the assay on SK-MEL-5 melanoma was -70.5% (active); in the assay on UACC-62 melanoma, -74.2% (active); in the assay on LOX IMVI melanoma, -85.3% (active); in the assay with SK-MEL-28 melanoma, -61.1% (active).

In the case of `NC(N)=Nc1nc2ccccc2n2c1nc1ccccc12`, the growth with HCT-15 colon was 25.9%; in the assay with HT29 colon, 18.2%; with SNB-75 CNS, 43.7%; with SNB-19 CNS it was 38.8%; in the assay with U251 CNS it was 27.8%; with PC-3 prostate it was 48.5%. The growth with SK-MEL-5 melanoma is 58.6%; in the assay with UACC-62 melanoma, 40.7%; in the assay with LOX IMVI melanoma it was 20.6%; in the assay with SK-MEL-28 melanoma it was 82.3%.
